# High-throughput results as filed in PubChem BioAssay.
# Rows were chosen to be rich in hits. Some 0.9% of all compounds tested hit in one or more screens of this group.
# RECQ1 inh – blocks DNA unwinding by human RECQ1; hit rate 0.54% among 240,000; AID 2549; P46063; Potency, µM (series often up to 57.3 µM), most hits filed as inhibitors; RECQ1 DNA unwinding, red fluorescence kinetic read; further: nearly all actives have a fitted effect of over 30% in size
# Target sequence (P46063 whole entry, looked up): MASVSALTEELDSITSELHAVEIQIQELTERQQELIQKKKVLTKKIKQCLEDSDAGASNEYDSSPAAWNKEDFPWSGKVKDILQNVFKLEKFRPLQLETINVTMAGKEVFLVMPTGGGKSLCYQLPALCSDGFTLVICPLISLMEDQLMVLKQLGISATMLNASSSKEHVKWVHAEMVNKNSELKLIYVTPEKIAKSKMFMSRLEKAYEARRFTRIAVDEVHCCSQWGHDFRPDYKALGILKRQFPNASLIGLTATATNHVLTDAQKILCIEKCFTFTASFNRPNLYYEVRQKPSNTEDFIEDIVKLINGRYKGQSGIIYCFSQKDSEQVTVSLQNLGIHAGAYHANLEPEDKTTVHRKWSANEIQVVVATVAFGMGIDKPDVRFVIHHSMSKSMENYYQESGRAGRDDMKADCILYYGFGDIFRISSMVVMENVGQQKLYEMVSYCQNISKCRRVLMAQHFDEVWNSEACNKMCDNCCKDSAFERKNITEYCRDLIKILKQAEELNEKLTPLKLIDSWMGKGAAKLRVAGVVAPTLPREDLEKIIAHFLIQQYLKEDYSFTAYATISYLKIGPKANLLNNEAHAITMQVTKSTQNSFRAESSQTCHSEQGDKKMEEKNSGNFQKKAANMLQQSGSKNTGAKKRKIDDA
#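 RECQ1T1 50 nM; forked duplex (20 bp + 30-nt ss tails) 200 nM, ATP 2 mM final; pH 8.0, 2 mM MgCl2, 2.5 ug/ml poly(dI-dC); 15 min compound preincubation; discontinuous kinetic read over 2 h at RT.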
# Lamin A splicing – changes lamin A minigene splicing in HeLa cells; HeLa LMNA splicing GFP/RFP minigene ratio, 48 h; Potency, µM (series often up to 46.1 µM), actives largely listed as inhibitors; hit rate 0.01% among 200,000; active means well fitted inhibition curve with a large enough effect in the signal ratio, with a control signal flat, not every such curve was filed as active; inconclusive means small, poorly fitted or top-dose-only effect, or effect the other way, or a change in a side signal; the % refers to the signal ratio
#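 S3 HeLa cells stably expressing lamin A-EGFP splicing minigene plus DsRed2, 600 cells/well, 48 h compound exposure at 37C. Laser-scanning cytometry; analysed as GFP (500-530 nm)/RFP (575-640 nm) total intensity ratio; 0.5% DMSO vehicle.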
# TDP1 block – inhibitors of human tyrosyl-DNA phosphodiesterase TDP1; recombinant TDP1, AlphaScreen DNA substrate cleavage; Potency, µM (series often up to 130 µM), actives largely listed as inhibitors; hit rate 0.28% among 350,000; Q9NUW8; further: nearly all actives have a fitted effect of over 40% in size
#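 Here, a 5' biotin and 3' phosphotyrosine-FITC DNA oligonucleotide reports Tdp1 activity: intact substrate bridges AlphaScreen beads, while cleavage leaves a 3' phosphate and drops signal. All incubations at room temperature.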
# APE1 inh – APE1 (human) endonuclease inhibition; P27695; recombinant APE1, TAMRA/BHQ-2 abasic DNA cleavage fluorescence; Potency, µM (series often up to 65.8 µM), hits mostly inhibitors; hit rate 0.35% among 350,000; AID 2517; further: nearly all actives have a fitted effect of over 55% in size
#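 Measures dequenching upon AP-site incision of a 5'-TAMRA/3'-BHQ-2 THF-containing duplex, 50 nM; human APE1 0.75 nM after 15 min room-temperature exposure to compound; kinetic three-point read at one-minute spacing.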
# GCN5L2 inh – GCN5L2 (KAT2A) acetyltransferase inhibition | Q92830 | GCN5L2 HAT assay, ThioGlo1 CoA-SH fluorescence | Potency, µM (series often up to 58.9 µM), actives largely listed as inhibitors | hit rate 0.21% among 390,000 | AID 504327
#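 qHTS, 1536-well. 20nM enzyme, pH 7.5 HEPES/EDTA/Tween-20 buffer; 15 min compound preinc., RT. Start: 75uM H3(1-25), 70uM AcCoA, 50uM ThioGlo1. Read Ex340/Em540 at t=0 (autofluorescence flag) and t=20 min.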
# BLM helicase inh – Bloom syndrome helicase (human) inhibition; P54132; recombinant BLM DNA unwinding, fluorescence dequenching; Potency, µM (series often up to 56.1 µM), actives largely listed as inhibitors; hit rate 0.2% among 350,000; further: nearly all actives have a fitted effect of over 35% in size
# A number is an active result; – = inactive; ? = inconclusive; · = no result shown; [ ] = remark or other dose. Unless noted, the call rests on the fitted dose curve; in most records, active means well fitted curve in the direction sought with a large enough effect; inconclusive means small, poorly fitted or top-dose-only effect, or another doubt; inactive means no such curve, though single readings can be large; an effect the other way counts as inactive or inconclusive.
SMILES,RECQ1 inh,Lamin A splicing,TDP1 block,APE1 inh,GCN5L2 inh,BLM helicase inh
Cn1nnnc1SCC1=C(C(=O)O)N2C(=O)[C@@H](NC(=O)[C@@H](O)c3ccccc3)[C@@H]2SC1,–,?,–[21 µM],·,–,–
Nc1c(N=Nc2ccc(-c3ccc(N=Nc4cc(S(=O)(=O)O)c5ccccc5c4N)cc3)cc2)cc(S(=O)(=O)O)c2ccccc12,10µM,·,–,32µM,2.2µM,4µM
Cc1[nH]n(-c2ccccc2)c(=S)c1C=NCCCN=Cc1c(C)[nH]n(-c2ccccc2)c1=S,–,?,–,?,18µM,–
O=c1cnc2ccccc2n1Cc1ccccc1C(F)(F)F,·,·,50µM,–,–,–
N#Cc1ccccc1OCC(O)CNCCNC(=O)Nc1ccccc1 (configuration not stated),–,·,–,–,–,·
CCOC(=O)c1c(C)n(C)c2ccc(OC(=O)c3ccc([N+](=O)[O-])cc3)cc12,–,–,–,–,8.9µM,–
O=C(Nc1nc2c(F)cc(F)cc2s1)c1ccc2c(c1)OCCO2,·,–,45µM,–,–,–
CCC(=O)Nc1ccc2c(c1)nc(CN1CCN(C(C)=O)CC1)n2C,–,–,–,–,32µM,–
Oc1c(Cl)cc(Cl)cc1Sc1cc(Cl)cc(Cl)c1O,40µM,?,–,–,?,?
COc1ccc(NC(=O)C(NS(=O)(=O)c2cccc3nsnc23)C(C)C)cc1 (configuration not stated),·,·,–,·,–,–
COc1cccc(CC(=O)N2CCc3nc(-c4ccc(OC)cc4C)c4c(c3C2)CO[C@@H](c2ccccc2)C4)c1,–[11.5 µM],?,–[12.3 µM],–[12.4 µM],·,–[12.4 µM]
CSCC[C@H](NC=O)C(=O)N[C@@H](CC(C)C)C(=O)N[C@@H](Cc1ccccc1)C(=O)O,·,·,·,·,–,·
Cc1ccc(-c2cc(C(=O)NCCN3CCOCC3)c3ccccc3n2)o1,·,·,–,–,13µM,–
O=C(NC(Cc1c[nH]c2ccccc12)C(=O)O)/C(=C\c1ccccc1)NC(=O)c1ccccc1 (configuration not stated),·,·,·,–,–,–
C#CCN1C(=O)S/C(=C\c2ccc(-c3ccc(Cl)c(C(=O)O)c3)o2)C1=O,·,·,·,–,–,–
Cc1ccc(-c2nn(C)c(=O)c3ccccc23)cc1S(=O)(=O)NCCN1CCOCC1,–,–,–,–,–,–
O=C(O)c1ccc(N/N=C/C=C/c2ccc([N+](=O)[O-])o2)cc1,·,·,–,11µM,–,–
COc1cc(-c2cc(=O)c3c(O)c(OC)c(OC)c(O)c3o2)ccc1O,13µM,·,–,?,–,–
CN(C)c1nc(-c2ccccc2)c2cnn(Cc3ccccc3)c2n1,–,–,16µM,–,–,–
CC(=O)[C@@H]1[C@H]2[C@H](C(=O)[C@H]3OC[C@@H]2O3)[C@H]2C=Cc3ccccc3N21,32µM,·,·,–,·,–
Cc1cccc(N2CCN(C(=O)Cn3c(=O)[nH]c4ccsc4c3=O)CC2C)c1 (configuration not stated),–,–,–,–,–,–
Cc1ccc(NC(=S)c2nc3ccccc3[nH]2)c(C)c1,4.5µM,–,–,–,–,–
COc1ccc(C(=O)NC2CCCCCC2)cc1S(=O)(=O)N1CCCc2ccccc21,–,–,–,–,–,–
O=c1[nH]c(-[n+]2ccccc2)c(/C=N/N=C(\[O-])c2ccccc2)s1,–,·,–,?,–,–
O=C(CN1CCN(C(=O)c2ccc(OCc3cn4ccccc4n3)cc2)CC1)Nc1cccc(F)c1,·,·,–,–,–,·
SMILES,RECQ1 inh,Lamin A splicing,TDP1 block,APE1 inh,GCN5L2 inh,BLM helicase inh
O=c1cc(-c2ccc(O)cc2)oc2c([C@@H]3O[C@H](CO)[C@@H](O)[C@H](O)[C@H]3O)c(O)c([C@@H]3O[C@H](CO)[C@@H](O)[C@H](O)[C@H]3O)c(O)c12,–,–,–,?,–,–
CC(C)=CC[C@@H](O)C1=CC(=O)c2c(O)ccc(O)c2C1=O,10µM,·,–,7.1µM,25µM,·
COc1cccc(-c2ccc3c(N)c(C(=O)Nc4ccc(C)c(F)c4)sc3n2)c1,·,·,·,·,25µM,–
Cn1cnc2c(N3CCCCC3)nccc21,–,–,–,–,–,–
O=C(CSCCSCC(=O)c1ccco1)c1ccco1,35µM,–,?,?,?,–
COc1ccc(NC(=O)CSc2nc(NS(=O)(=O)c3ccccc3)cc(=O)[nH]2)cc1,14µM,–,·,?,?,?
CS(=O)(=O)c1ccc2nc(NC(=O)c3cccc(NS(=O)(=O)c4ccc(F)c(F)c4)c3)sc2c1,–,?,–,–,–,–
N#C/C(=C\c1ccc(-c2cc(Cl)ccc2Cl)o1)C(=O)Nc1ccccc1C(=O)O,·,·,–[12.3 µM],·,–,11µM
CC(=O)Nc1ccc2nc3c(=O)[nH]c(=O)[nH]c3nc2c1,·,·,?,·,–,11µM
COc1cccc(Cn2c(=O)c(-c3ccc(Cl)cc3)nc3cnc(OC)nc32)c1,–,?,·,–,–,–
CCn1cnc2c(Nc3ccc(CCC(=O)N=C(N)N)cc3)nc(C#N)nc21,·,·,–,·,·,·
Cc1cc2cc(C(=O)N3CCc4c([nH]c5ccccc45)C3c3ccccn3)ccc2o1 (configuration not stated),–,·,–,–,–,–
CC1=CCC(C(=O)O)C(C(=O)NC2CCCCC2)C1 (configuration not stated),·,·,32µM,–,–,–
O=C1C=C(N2CCOCC2)c2ccccc2C1=O,·,·,·,–,–,8.9µM
CN(C)c1ncc2nc(-c3ccccc3)c(=O)n(CCc3ccccc3)c2n1,–,?,·,?,–,–
O=C1OC2(c3cc(Br)c(O)c(Br)c3Oc3c2cc(Br)c(O)c3Br)c2c(Cl)c(Cl)c(Cl)c(Cl)c21,5µM,·,–,4.5µM,·,·
CCc1oc2ccccc2c1C(=O)c1cc(I)c(O)c(I)c1,·,?,–,·,8.9µM,–
O=C(NNC(=O)c1ccc(Br)s1)NC1CCCCC1,·,·,56µM,–,–,–
Cc1ccc(S(=O)(=O)/N=C2\C=C(Nc3cccc(C(=O)O)c3)C(=O)c3ccccc32)cc1,·,·,–,–,–,20µM
COc1ccc(-c2nn(-c3ccccc3)cc2/C=C2/SC(=S)N(CCC(=O)O)C2=O)c(C)c1,·,·,40µM,?,?,?
NC(=S)n1[nH]c(-c2ccc([N+](=O)[O-])cc2)c(N=Nc2cccc([N+](=O)[O-])c2)c1=O,–,?,?,?,?,18µM
O=C(O)c1cc(N2N=C(C(F)(F)F)/C(=C/C=C/c3ccco3)C2=O)ccc1Cl,–,·,–,–,7.9µM,?
Cc1ccc(Cn2cnc3c(cnn3C(C)(C)C)c2=O)cc1F,·,·,·,–,·,·
Cc1ccc(NC(=O)/C(C#N)=C\c2ccc(-c3ccc(Cl)cc3)o2)c(C)c1,·,·,–[12.3 µM],·,–,–
O=C(O)COc1cccc2c1CCC=C2CCO/N=C(\c1ccccc1)c1cccnc1,–,·,–,–,–,–
Cc1ccc(-c2nc(N)s[n+]2-c2ccccc2)cc1,–,–,–,–,6.3µM,–
O=C(CSc1nnc(CNC(=O)c2ccccc2)o1)NCc1ccco1,·,·,–,–,–,–
COc1cccc(C2c3c(ncn(-c4ccc5c(c4)OCO5)c3=N)Oc3ccc4ccccc4c32)c1 (configuration not stated),·,·,–,·,·,·
CCC1CC=CC2C1C(=O)N(Cc1ccccc1)C2c1ccc(OC)c(Cl)c1 (configuration not stated),–,·,–,–,·,–
